Measured values published in PubChem BioAssay (NCI).
Several values for one entry are separate records, joined by “and”; a condition that tells them apart may be missing. Equal values may be shown once. Compounds without any hit were thinned out: in the full panel of roughly 83,000, 20% have a hit.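 Values shown are percent growth following 48 h exposure of cells in 96-well plates to a single concentration of compound; below 10 was considered active.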 Activity calls are given as the source filed them. Where a SMILES comes first, the peptide text is derived from it. [ ]: non-standard residue; d: D form. ξ: configuration not given here. ξV = CC(C)C(N)C(=O)O

Key:
Experiment in all cases: NCI-60 one-dose screen, 48 h (100 = growth as untreated, 0 = no growth, -100 = all killed)
SK-MEL-2 melanoma = test system: SK-MEL-2 melanoma
EKVX NSCLC = test system: EKVX NSCLC
SN12C renal = test system: SN12C renal
UO-31 renal = test system: UO-31 renal
TK-10 renal = test system: TK-10 renal
ACHN renal = test system: ACHN renal
CAKI-1 renal = test system: CAKI-1 renal
A498 renal = test system: A498 renal
CCRF-CEM leukemia = test system: CCRF-CEM leukemia
MOLT-4 leukemia = test system: MOLT-4 leukemia

Row | SMILES | growth (SK-MEL-2 melanoma; 10 µM) | growth (EKVX NSCLC; 10 µM) | growth (SN12C renal; 10 µM) | growth (UO-31 renal; 10 µM) | growth (TK-10 renal; 10 µM) | growth (ACHN renal; 10 µM) | growth (CAKI-1 renal; 10 µM) | growth (A498 renal; 10 µM) | growth (CCRF-CEM leukemia; 10 µM) | growth (MOLT-4 leukemia; 10 µM) | growth (SK-MEL-2 melanoma; 100 µM) | growth (EKVX NSCLC; 100 µM) | growth (SN12C renal; 100 µM) | growth (UO-31 renal; 100 µM) | growth (TK-10 renal; 100 µM) | growth (ACHN renal; 100 µM) | growth (CAKI-1 renal; 100 µM) | growth (A498 renal; 100 µM) | growth (CCRF-CEM leukemia; 100 µM) | growth (MOLT-4 leukemia; 100 µM)
1 | Nc1c2ccccc2nc2ccccc12 | -33.8% (active) and 33.6% (inactive) and 51.8% (inactive) | -24.1% (active) and 43.9% (inactive) and 57.3% (inactive) | 12% (inactive) and 33.2% (inactive) and 33.5% (inactive) | 12.8% (inactive) and 11.1% (inactive) and 14.2% (inactive) | -13.4% (active) and 48.2% (inactive) | 16.9% (inactive) and 25.5% (inactive) | -37.7% (active) and 19.8% (inactive) and 21.5% (inactive) | -0.261% (active) and 37.5% (inactive) and 18.3% (inactive) | 35.3% (inactive) and 20.5% (inactive) and 50.7% (inactive) | 8.47% (active) and 10.2% (inactive) and 12.6% (inactive) | – | – | – | – | – | – | – | – | – | –
2 | N=S(c1ccccc1[N+](=O)[O-])c1ccccc1[N+](=O)[O-] | 89.2% (inactive) | 85.8% (inactive) | 84.9% (inactive) | 5.99% (active) | 22.4% (inactive) | 2.38% (active) | 85.5% (inactive) | 107% (inactive) | 7.69% (active) | 98.9% (inactive) | – | – | – | – | – | – | – | – | – | –
3 | O=c1ccn(C2CC(O)C(COC(c3ccccc3)(c3ccccc3)c3ccccc3)O2)c(=O)[nH]1 (stereo unspecified) | – | – | 95.9% (inactive) | 54.6% (inactive) | 95.4% (inactive) | 86.4% (inactive) | 127% (inactive) | 98.6% (inactive) | – | 67.1% (inactive) | 26% (inactive) | 52.8% (inactive) | 38.8% (inactive) | 37.1% (inactive) | 87.8% (inactive) | 56.9% (inactive) | 30.3% (inactive) | 102% (inactive) | 45.5% (inactive) | 9.6% (active)
4 | CN1CCN(CCCN2c3ccccc3Sc3ccc(C(F)(F)F)cc32)CC1 | 88.1% (inactive) | 66.9% (inactive) | 57% (inactive) | 35.1% (inactive) | 66% (inactive) | 46.6% (inactive) | 34% (inactive) | 70.2% (inactive) | 50.2% (inactive) | 37.6% (inactive) | – | – | – | – | – | – | – | – | – | –
5 | O=C(Nc1ccc(C(=O)O)c(O)c1)c1ccccc1 | 113% (inactive) and 97.3% (inactive) | 98.9% (inactive) and 93.7% (inactive) | 95.2% (inactive) and 101% (inactive) | 81.3% (inactive) and 88.6% (inactive) | 106% (inactive) and 94.5% (inactive) | 96% (inactive) and 96.3% (inactive) | 102% (inactive) and 85.8% (inactive) | 121% (inactive) and 139% (inactive) | 130% (inactive) and 124% (inactive) | 109% (inactive) and 119% (inactive) | – | – | – | – | – | – | – | – | – | –
6 | Nc1nc(=S)c2ncn(C3OC(CO)C(O)C3O)c2[nH]1 (stereo unspecified) | 93% (inactive) and 15.6% (inactive) | 110% (inactive) and 23.3% (inactive) | 107% (inactive) and 26% (inactive) | 95.4% (inactive) and 19.8% (inactive) | 120% (inactive) and -8.09% (active) | 112% (inactive) and 17.2% (inactive) | 113% (inactive) and -8.94% (active) | 125% (inactive) and 29.6% (inactive) | 96.4% (inactive) and 24.2% (inactive) | 100% (inactive) and 13.4% (inactive) | – | – | – | – | – | – | – | – | – | –
7 | Clc1cc(Cl)c(Cl)nn1 | 99.9% (inactive) | 115% (inactive) | 98% (inactive) | 106% (inactive) | 146% (inactive) | 113% (inactive) | 109% (inactive) | 109% (inactive) | 88.7% (inactive) | – | – | – | – | – | – | – | – | – | – | –
8 | CCN1/C(=C/C=C/C=C/c2sc3ccccc3[n+]2CC)Sc2ccccc21 | -59.1% (active) | -31.9% (active) | -20.7% (active) | -35.3% (active) | -6.28% (active) | -45.6% (active) | -0.841% (active) | 9.48% (active) | 8.96% (active) | -31.7% (active) | – | – | – | – | – | – | – | – | – | –
9 | O=C1NC(=O)c2cc([N+](=O)[O-])ccc21 | 107% (inactive) | 103% (inactive) | 101% (inactive) | 85.5% (inactive) | 99.3% (inactive) | 103% (inactive) | 86.4% (inactive) | 99.2% (inactive) | 45.3% (inactive) | 96.9% (inactive) | – | – | – | – | – | – | – | – | – | –
10 | O=[N+]([O-])C1=C(c2ccccc2)SC=C(c2ccccc2)S1 | 88.3% (inactive) | 92.3% (inactive) | 73.7% (inactive) | 71.6% (inactive) | 104% (inactive) | 83.5% (inactive) | 85.5% (inactive) | 84% (inactive) | 14.8% (inactive) | 26.4% (inactive) | – | – | – | – | – | – | – | – | – | –
11 | NC(=O)SCC(=O)NNc1ccccc1 | 87.5% (inactive) | 99.4% (inactive) | 94.9% (inactive) | 78.9% (inactive) | 95.5% (inactive) | 81.1% (inactive) | 92.8% (inactive) | 93.7% (inactive) | 90.4% (inactive) | 111% (inactive) | – | – | – | – | – | – | – | – | – | –
12 | OCC1OC(n2cnc3c(=S)nc[nH]c32)C(O)C1O (stereo unspecified) | 100% (inactive) and 57.6% (inactive) | 106% (inactive) and 119% (inactive) | 95.1% (inactive) and 82.5% (inactive) | 93.9% (inactive) and 50.5% (inactive) | 97.9% (inactive) and 40.7% (inactive) | 103% (inactive) and 32.9% (inactive) | 104% (inactive) and 18% (inactive) | 105% (inactive) and 119% (inactive) | 107% (inactive) and 32.7% (inactive) | 120% (inactive) and 35.7% (inactive) | – | – | – | – | – | – | – | – | – | –
13 | O=C(C(=Cc1ccccc1)C(=O)c1ccccc1)c1ccccc1 | 90% (inactive) and 83.2% (inactive) | 79.2% (inactive) and 103% (inactive) | 78.6% (inactive) and 82.7% (inactive) | 60.9% (inactive) and 87.8% (inactive) | 124% (inactive) and 87.7% (inactive) | 62.3% (inactive) and 85.8% (inactive) | 84.5% (inactive) and 86.8% (inactive) | 72.2% (inactive) and 88.6% (inactive) | 10.8% (inactive) and 81.8% (inactive) | 10.6% (inactive) and 85.4% (inactive) | – | – | – | – | – | – | – | – | – | –
14 | Nc1ccc2cc3ccc(N)cc3nc2c1 | -26.2% (active) | 88.3% (inactive) and 25.2% (inactive) | 86.2% (inactive) and 9.16% (active) | 86.3% (inactive) and -14.7% (active) | 120% (inactive) and 25.8% (inactive) | 108% (inactive) and 1.69% (active) | 87.8% (inactive) and 4.44% (active) | 85.6% (inactive) and 1.64% (active) | 6.51% (active) | 90% (inactive) and 8.01% (active) | – | – | – | – | – | – | – | – | – | –
15 | COC1OCC(O)C(O)C1O (stereo unspecified) | 114% (inactive) | 99.1% (inactive) | 103% (inactive) | 86.2% (inactive) | 92.9% (inactive) | 111% (inactive) | 89.7% (inactive) | 84.5% (inactive) | 107% (inactive) | 101% (inactive) | – | – | – | – | – | – | – | – | – | –
16 | CCCCCCCCCCSC(=N)N | 61.9% (inactive) | 92.1% (inactive) | 60.9% (inactive) | 53.4% (inactive) | 60% (inactive) | 50.1% (inactive) | 46.4% (inactive) | 95.1% (inactive) | 51.3% (inactive) | 15.2% (inactive) | – | – | – | – | – | – | – | – | – | –
17 | CC(=O)OCC(OC(C)=O)C(OC(C)=O)C(OC(C)=O)C(OC(C)=O)C(/C=N/Nc1ccccc1)=N/Nc1ccccc1 (stereo unspecified) | 84.3% (inactive) | 60% (inactive) | 78.7% (inactive) | 48.6% (inactive) | 91.2% (inactive) | 56.2% (inactive) | 72.6% (inactive) | 83.4% (inactive) | 17.5% (inactive) | 30.6% (inactive) | – | – | – | – | – | – | – | – | – | –
18 | CC(=O)Nc1cc(C)ccc1C | 101% (inactive) | 99.9% (inactive) | 101% (inactive) | 88.1% (inactive) | 96.2% (inactive) | 106% (inactive) | 98.6% (inactive) | 83.8% (inactive) | 128% (inactive) | 110% (inactive) | – | – | – | – | – | – | – | – | – | –
19 | CC(C)C(NC(=O)CN)C(=O)O (stereo unspecified) (H-Gly-[ξV]-OH) | 108% (inactive) and 109% (inactive) | 102% (inactive) and 103% (inactive) | 104% (inactive) and 100% (inactive) | 84% (inactive) | 103% (inactive) and 93.9% (inactive) | 102% (inactive) and 109% (inactive) | 96.4% (inactive) and 97.1% (inactive) | 102% (inactive) and 99.9% (inactive) | 91.9% (inactive) and 96% (inactive) | 79.2% (inactive) and 101% (inactive) | – | – | – | – | – | – | – | – | – | –
20 | CC1=CC(C)=Nc2ccc(Cl)cc2N1 | 109% (inactive) | 108% (inactive) | 104% (inactive) | 85.9% (inactive) | 117% (inactive) | 105% (inactive) | 89.8% (inactive) | 106% (inactive) | 93.9% (inactive) | 97.5% (inactive) | – | – | – | – | – | – | – | – | – | –
